# Results reported in publication PMC8384837, “Expanding the binding specificity for RNA recognition by a PUF domain”.
# Residue numbers refer to the chain shown, from its start.
# What was measured:
# Test in all cases: yeast three-hybrid, YBZ-1, SC-Leu-His + 0.5 mM 3-AT, 4 days
# Settings in all cases: tags: N-Gal4 AD-HA kept; label: inside an RPR1-promoter hybrid RNA with tandem MS2 sites; ssRNA
# PUM1 PUF domain R1-KWC = PUM1 PUF domain R1-KWC (Homo sapiens, UniProt Q14671 828-1176, S863K;R864W;Q867C)
# Summary of the method: (§1)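 The interaction score is the log change in variant frequency from input to selection. Scores were computed in log2 with a pseudocount of 1 for absent variants, using Illumina sequencing of PCR-amplified repeat regions. The input came from four days on SC-Leu and the selection from four days on SC-Leu-His + 0.5 mM 3-AT. The cells were strain YBZ-1 (LexA–MS2 coat fusion, HIS3 reporter) co-expressing Pumilio-1 PUF domain libraries and matching RNA elements from a centromeric plasmid.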
# PUM1 PUF domain R4-EFD = PUM1 PUF domain R4-EFD (Homo sapiens, UniProt Q14671 828-1176, N971E;H972F;Q975D)
# Summary of the method: as §1
# PUM1 PUF domain R5-RRA = PUM1 PUF domain R5-RRA (Homo sapiens, UniProt Q14671 828-1176, C1007R;Q1011A)
# Summary of the method: as §1
# PUM1 PUF domain R5-LFS = PUM1 PUF domain R5-LFS (Homo sapiens, UniProt Q14671 828-1176, C1007L;R1008F;Q1011S)
# Summary of the method: as §1
# PUM1 PUF domain R6-YRI = target: T1, PUM1 PUF domain R6-YRI (Homo sapiens, UniProt Q14671 828-1176, N1043Y;Y1044R;Q1047I)
# T1 sequence: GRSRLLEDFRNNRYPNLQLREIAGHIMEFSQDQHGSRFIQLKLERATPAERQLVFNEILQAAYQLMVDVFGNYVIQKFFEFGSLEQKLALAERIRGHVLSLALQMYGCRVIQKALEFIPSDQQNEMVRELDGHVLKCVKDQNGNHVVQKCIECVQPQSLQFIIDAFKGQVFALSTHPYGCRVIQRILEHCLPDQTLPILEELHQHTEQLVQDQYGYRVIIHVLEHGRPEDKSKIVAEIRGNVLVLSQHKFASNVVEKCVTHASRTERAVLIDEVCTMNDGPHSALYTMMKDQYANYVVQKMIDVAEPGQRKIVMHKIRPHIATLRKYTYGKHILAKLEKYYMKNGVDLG
# Summary of the method: as §1
# PUM1 PUF domain R6-KWG = target: T2, PUM1 PUF domain R6-KWG (Homo sapiens, UniProt Q14671 828-1176, N1043K;Y1044W;Q1047G)
# T2 sequence: T1 sequence with Y216K, R217W, I220G
# Summary of the method: as §1
# PUM1 PUF domain R5-KRY = PUM1 PUF domain R5-KRY (Homo sapiens, UniProt Q14671 828-1176, C1007K;Q1011Y)
# Summary of the method: as §1
# PUM1 PUF domain R5-GLR = PUM1 PUF domain R5-GLR (Homo sapiens, UniProt Q14671 828-1176, C1007G;R1008L;Q1011R)
# Summary of the method: as §1
# PUM1 PUF domain R5-RLT = PUM1 PUF domain R5-RLT (Homo sapiens, UniProt Q14671 828-1176, C1007R;R1008L;Q1011T)
# Summary of the method: as §1
# PUM1 PUF domain R5-TGR = PUM1 PUF domain R5-TGR (Homo sapiens, UniProt Q14671 828-1176, C1007T;R1008G;Q1011R)
# Summary of the method: as §1
# PUM1 PUF domain R2-AKP = PUM1 PUF domain R2-AKP (Homo sapiens, UniProt Q14671 828-1176, N899A;Y900K;Q903P)
# Summary of the method: as §1
# PUM1 PUF domain R1-RFC = PUM1 PUF domain R1-RFC (Homo sapiens, UniProt Q14671 828-1176, S863R;R864F;Q867C)
# Summary of the method: as §1
# PUM1 PUF domain R6-SYR = target: T3, PUM1 PUF domain R6-SYR (Homo sapiens, UniProt Q14671 828-1176, N1043S;Q1047R)
# T3 sequence: T1 sequence with Y216S, R217Y, I220R
# Summary of the method: as §1
# PUM1 PUF domain R5-MRD = PUM1 PUF domain R5-MRD (Homo sapiens, UniProt Q14671 828-1176, C1007M;Q1011D)
# Summary of the method: as §1
# PUM1 PUF domain R4-GQS = PUM1 PUF domain R4-GQS (Homo sapiens, UniProt Q14671 828-1176, N971G;H972Q;Q975S)
# Summary of the method: as §1
# PUM1 PUF domain R5-LYL = PUM1 PUF domain R5-LYL (Homo sapiens, UniProt Q14671 828-1176, C1007L;R1008Y;Q1011L)
# Summary of the method: as §1
# PUM1 PUF domain R7-GSV = PUM1 PUF domain R7-GSV (Homo sapiens, UniProt Q14671 828-1176, S1079G;N1080S;E1083V)
# Summary of the method: as §1
# PUM1 PUF domain R7-QPG = PUM1 PUF domain R7-QPG (Homo sapiens, UniProt Q14671 828-1176, S1079Q;N1080P;E1083G)
# Summary of the method: as §1
# PUM1 PUF domain R3-KSR = PUM1 PUF domain R3-KSR (Homo sapiens, UniProt Q14671 828-1176, C935K;R936S;Q939R)
# Summary of the method: as §1
# PUM1 PUF domain R8-RHD = PUM1 PUF domain R8-RHD (Homo sapiens, UniProt Q14671 828-1176, N1122R;Y1123H;Q1126D)
# Summary of the method: as §1
sequence,measurement,setting,value
GGCUAGAACUAGUGGAUCCCCCGGCGCCCGGCGGCUCGAGCCCGGGUAAGUGUAAAUUGUCUGCAUGCCGCCGGGCGCCAUGCCUGCAGGUCGACUCUAGAAAACAUG,binding signal,PUM1 PUF domain R1-KWC,3.86 log2 enrichment (interaction score)
GGCUAGAACUAGUGGAUCCCCCGGCGCCCGGCGGCUCGAGCCCGGGUAAGUGUACAUAGUCUGCAUGCCGCCGGGCGCCAUGCCUGCAGGUCGACUCUAGAAAACAUG,binding signal,PUM1 PUF domain R4-EFD,2.47 log2 enrichment (interaction score)
GGCUAGAACUAGUGGAUCCCCCGGCGCCCGGCGGCUCGAGCCCGGGUAAGUGUGAAUAGUCUGCAUGCCGCCGGGCGCCAUGCCUGCAGGUCGACUCUAGAAAACAUG,binding signal,PUM1 PUF domain R5-RRA,1.09 log2 enrichment (interaction score)
same,binding signal,PUM1 PUF domain R5-LFS,1.48 log2 enrichment (interaction score)
GGCUAGAACUAGUGGAUCCCCCGGCGCCCGGCGGCUCGAGCCCGGGUAAGUGAAAAUAGUCUGCAUGCCGCCGGGCGCCAUGCCUGCAGGUCGACUCUAGAAAACAUG,binding signal,PUM1 PUF domain R6-YRI,3.61 log2 enrichment (interaction score)
same,binding signal,PUM1 PUF domain R6-KWG,5.8 log2 enrichment (interaction score)
GGCUAGAACUAGUGGAUCCCCCGGCGCCCGGCGGCUCGAGCCCGGGUAAGUGUCAAUAGUCUGCAUGCCGCCGGGCGCCAUGCCUGCAGGUCGACUCUAGAAAACAUG,binding signal,PUM1 PUF domain R5-KRY,4.04 log2 enrichment (interaction score)
same,binding signal,PUM1 PUF domain R5-GLR,2.62 log2 enrichment (interaction score)
same,binding signal,PUM1 PUF domain R5-RLT,2.62 log2 enrichment (interaction score)
same,binding signal,PUM1 PUF domain R5-TGR,5.8 log2 enrichment (interaction score)
same,binding signal,PUM1 PUF domain R5-RRA,4.67 log2 enrichment (interaction score)
GGCUAGAACUAGUGGAUCCCCCGGCGCCCGGCGGCUCGAGCCCGGGUAAGUGUAAAGAGUCUGCAUGCCGCCGGGCGCCAUGCCUGCAGGUCGACUCUAGAAAACAUG,binding signal,PUM1 PUF domain R2-AKP,3.58 log2 enrichment (interaction score)
GGCUAGAACUAGUGGAUCCCCCGGCGCCCGGCGGCUCGAGCCCGGGUAAGUGUAAAUCGUCUGCAUGCCGCCGGGCGCCAUGCCUGCAGGUCGACUCUAGAAAACAUG,binding signal,PUM1 PUF domain R1-RFC,3.46 log2 enrichment (interaction score)
GGCUAGAACUAGUGGAUCCCCCGGCGCCCGGCGGCUCGAGCCCGGGUAAGUGCAAAUAGUCUGCAUGCCGCCGGGCGCCAUGCCUGCAGGUCGACUCUAGAAAACAUG,binding signal,PUM1 PUF domain R6-SYR,6.87 log2 enrichment (interaction score)
GGCUAGAACUAGUGGAUCCCCCGGCGCCCGGCGGCUCGAGCCCGGGUAAGUGUUAAUAGUCUGCAUGCCGCCGGGCGCCAUGCCUGCAGGUCGACUCUAGAAAACAUG,binding signal,PUM1 PUF domain R5-MRD,2.48 log2 enrichment (interaction score)
same,binding signal,PUM1 PUF domain R5-LFS,1.78 log2 enrichment (interaction score)
GGCUAGAACUAGUGGAUCCCCCGGCGCCCGGCGGCUCGAGCCCGGGUAAGUGUAAAUAGUCUGCAUGCCGCCGGGCGCCAUGCCUGCAGGUCGACUCUAGAAAACAUG,binding signal,PUM1 PUF domain R4-GQS,2.47 log2 enrichment (interaction score)
same,binding signal,PUM1 PUF domain R5-GLR,1.61 log2 enrichment (interaction score)
same,binding signal,PUM1 PUF domain R4-EFD,2.17 log2 enrichment (interaction score)
same,binding signal,PUM1 PUF domain R5-MRD,2.65 log2 enrichment (interaction score)
same,binding signal,PUM1 PUF domain R5-RRA,1.06 log2 enrichment (interaction score)
same,binding signal,PUM1 PUF domain R5-LFS,2.29 log2 enrichment (interaction score)
same,binding signal,PUM1 PUF domain R6-SYR,6.46 log2 enrichment (interaction score)
same,binding signal,PUM1 PUF domain R5-LYL,2.85 log2 enrichment (interaction score)
GGCUAGAACUAGUGGAUCCCCCGGCGCCCGGCGGCUCGAGCCCGGGUAAGUUUAAAUAGUCUGCAUGCCGCCGGGCGCCAUGCCUGCAGGUCGACUCUAGAAAACAUG,binding signal,PUM1 PUF domain R7-GSV,2.83 log2 enrichment (interaction score)
same,binding signal,PUM1 PUF domain R7-QPG,4.67 log2 enrichment (interaction score)
GGCUAGAACUAGUGGAUCCCCCGGCGCCCGGCGGCUCGAGCCCGGGUAAGUGUAAUUAGUCUGCAUGCCGCCGGGCGCCAUGCCUGCAGGUCGACUCUAGAAAACAUG,binding signal,PUM1 PUF domain R3-KSR,4.1 log2 enrichment (interaction score)
GGCUAGAACUAGUGGAUCCCCCGGCGCCCGGCGGCUCGAGCCCGGGUAAGCGUAAAUAGUCUGCAUGCCGCCGGGCGCCAUGCCUGCAGGUCGACUCUAGAAAACAUG,binding signal,PUM1 PUF domain R8-RHD,5.28 log2 enrichment (interaction score)
GGCUAGAACUAGUGGAUCCCCCGGCGCCCGGCGGCUCGAGCCCGGGUAAGUGUAAGUAGUCUGCAUGCCGCCGGGCGCCAUGCCUGCAGGUCGACUCUAGAAAACAUG,binding signal,PUM1 PUF domain R3-KSR,1.19 log2 enrichment (interaction score)
